Among the data in PubChem BioAssay (NCI) are growth values, retold here.

The panel holds about 83,000 compounds, 20% with a hit somewhere; the sample as a whole holds those more often.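 Interpretation: 100, growth as untreated; towards 0, rising growth inhibition; 0, no net growth; 0 to -100, cell death. Compounds scoring below 10 were considered active.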 Activity calls are given as the source filed them.

In the test the test system is HL-60(TB) leukemia. Put plainly: NCI-60 one-dose screen, 48 h (100 = growth as untreated, 0 = no growth, -100 = all killed). Particulars: 10 µM unless noted.
For the compound `Cc1ccc2c(-c3nnc(N)s3)cc(=O)oc2c1C`, the growth is 100% (inactive). The result for `CCCCCCCC/C=C\CCCCCCCCOc1ccccc1CC(=O)NCC[N+]1(C)CCCCC1` reads -19.6% (active); that for `COc1ccc(Cn2cc3c(c2-c2ccc(O)cc2)CCc2cnoc2-3)cc1`, 4.87% (active). The result for `COC(=O)c1c2c(c[n+]([O-])c1C)C(=O)C=C(NCc1ccccc1)C2=O` reads -49.4% (active); that for `COc1ccc(-c2cc(=O)n(-c3nc4ccccc4[nH]3)[nH]2)cc1OC`, 35.4% (inactive); that for `CN1CCN(CC(O)COc2c(Br)c(Br)c(Br)c3c2OC(C)(C)C3)CC1` (stereo not given), 35.5% (inactive). The result for `O=C1NC(=O)/C(=C/C=C/c2ccccc2)S1` reads -29.3% (active); that for `CCCCOS(=O)(=O)c1ccccc1`, 111% (inactive). `c1cncc(CNc2ccccc2-c2nnc(Nc3ccc4c(c3)OCO4)o2)c1`: the growth was -22.5% (active).

Regarding `C=C1c2c(C)nn(-c3ccc(S(N)(=O)=O)cc3)c2N(C)C23CC1C1(C)c4c(C)nn(-c5ccc(S(N)(=O)=O)cc5)c4N(C)C(C)(CC12)C3` (stereo not given), the growth is 8.58% (active).

Take `CCCCc1ccc2nc(NC(=O)OC)[nH]c2c1`: the growth is -65.6% (active). Regarding `Clc1ccc2c(NCCCCNc3nc(N4CCOCC4)nc4ccccc34)ccnc2c1`, the growth was -59.8% (active). The result for `CC(=O)Nc1ccc(Cl)cc1Cl` reads 109% (inactive); that for `O=C(CCCn1c(=O)c2sc3ccccc3c2n2nnc(-c3ccccc3)c12)NCCc1cnc[nH]1`, 82.9% (inactive). As to `COc1ccc(-c2cc(Cc3cccs3)c(=O)n(Cn3cncn3)n2)cc1`, the growth is 107% (inactive). The result for `CC(=O)OCc1cc(-c2nc3ccccc3[nH]c2=O)nn1-c1ccc(Cl)cc1` reads 84.5% (inactive); that for `CC/C=C\C[C@H](O)C/C=C1/C(=O)C=C[C@@H]1C/C=C\CCCC(=O)NC(C)C`, -28.2% (active).

Take `O=c1cn[nH]c2ccc(Br)cc12`: the growth is 85.5% (inactive). To `C=C/C(C)=C/C[C@]1(C)[C@H](C)[C@@H](OC(=O)CCC)[C@H](O)[C@@]23C(=C[C@H](OC)C[C@@H]12)[C@@H](OC(=O)CCC)O[C@H]3OC(C)=O` belongs -43.9% (active); to `C=C1C(=O)O[C@H]2[C@H]1CC/C(COC(=O)NCc1ccc(Cn3c(=O)sn(-c4ccc(C#N)cc4)c3=O)cc1)=C\CC[C@@]1(C)O[C@@H]21`, -13.1% (active). To `O[C@H]1[C@H]2c3cc4c(cc3CN3CCC(=C[C@@H]1O)[C@H]23)OCO4` belongs 5.02% (active); to `O=C1C(Cl)=C(N=Nc2c(Cl)c(O)c3ccccc3c2O)C(=O)c2ccccc21`, 90.7% (inactive). The result for `CCNC(=O)Oc1ccc(/C(=C(/CC)Cc2ccccc2)c2ccc(OCCN3CCOCC3)cc2)cc1` reads 5.28% (active); that for `COc1cccc(/C=N/NC(=O)c2ccccc2N2CCCC2)c1O`, 4.58% (active). As to `C/C=C(/C)C(=O)OC1C=C(CO)C(=O)C(OC(=O)C(C)(O)C(C)Cl)C1C(C)C` (stereo not given), the growth was -25.3% (active). Regarding `COc1cc(-c2nc3occn3c2-c2ccnc(NCCCNS(=O)(=O)c3ccc(O)cc3)n2)ccc1F`, the growth was 95.3% (inactive). `N=C(N)N=Nc1ccc(NN=C(N)N)cc1`: the growth was 101% (inactive). As to `Cc1ccc2nc(/C=C/c3ccc(N(C)C)cc3)cc(C)c2c1`, the growth is 15.2% (inactive). On to `C#CCNC(=O)[C@]1(C)CC[C@]2(C)CC[C@@H]3C(=CC[C@H]4[C@@]3(C)CC[C@H]3C(C)(C)C(=O)CC[C@]43C)[C@@H]2C1`, for which the growth was 56.2% (inactive). To `CCOc1cc(NC(=O)c2ccccc2)c(OCC)cc1N` belongs 109% (inactive); to `ClC1=C(Cl)C(Cl)=C(Cl)C1=Cc1ccc(Cl)cc1`, -4.27% (active). The result for `Clc1ccc(I)c2ccccc12` reads 98.1% (inactive); that for `O=C(NCCNc1nccc(-n2ccc3cccnc32)n1)c1ccc(C(F)(F)F)cc1`, 107% (inactive); that for `CCOC(=O)c1noc2c1CCc1cn(Cc3cc(OC)cc(OC)c3)cc1-2`, 77.1% (inactive). The result for `COc1ccc2nc(-c3ccc(Cl)cc3)cc(-c3nnc(SCC(=O)Nc4ccc(C(C)=O)cc4)n3-c3ccccc3)c2c1` reads 99.3% (inactive); that for `CNC(=O)c1cc(Oc2ccc(NC(=O)Nc3ccc(Cl)c(OC(F)(F)F)c3)c(F)c2)ccn1`, 28.9% (inactive); that for `Cc1[nH]c(C(=O)Nc2ccccc2OC2CCNCC2)c(Cl)c1Cl`, -57.1% (active). `CC1(C)N=C(N)N=C(N)N1c1cccc(CCCCc2ccccc2)c1`: the growth was -76% (active). The result for `N=C(N)c1ccc(-c2ccc(-c3ccc(F)cc3)s2)nc1` reads -28% (active); that for `Cc1cc(Nc2nc(N3CCNCC3)nc3ccccc23)n[nH]1`, 106% (inactive).
